# The campaign covered roughly 310,000 compounds. About 11,000 (3.5%) were called active. Where a call stands in place of a potency, no number is given. Inconclusive results (about 8%) are left out. The sample holds actives, similar compounds and a random draw of the others, so the mix is not that of the screen. Calls follow the shape of the dose curve; as a rule, active = well fitted inhibition curve with a large enough effect; inconclusive = small, poorly fitted or top-dose-only effect, or effect the other way; inactive = flat fitted curve, though single readings scatter.
# Assay: VP16 counterscreen qHTS for inhibitors of ROR gamma transcriptional activity;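 also: Gal4-VP16 expression switched on by copper sulfate through the metallothionein promoter; nearly all actives have a fitted effect of over 50% in size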
# Settings: Drosophila S2 Gal4-VP16 UAS-luciferase, luminescence, 20 h; series mostly up to 53.6 µM
# Potency is read from the fitted curve at half-maximal effect.
row,Structure (SMILES),Potency
1,CN(C)S(=O)(=O)c1ccc(NC(=O)COC(=O)Cn2[nH]c(=O)c3ccccc3c2=O)cc1,inactive
2,O=C(Cc1nc2ccccc2[nH]c1=O)c1ccc(Cl)cc1,inactive
3,O=C(CSCc1ccccc1)N1CCc2ccccc21,inactive
4,Cc1ccccc1N/C(SCc1ccc(Cl)cc1)=C(/C#N)C(N)=O,inactive
5,CCN1C(=NCC(C)C)N[C@@H](CCc2ccccc2)[C@H](C(=O)NCC(C)C)[C@H]1C,inactive
6,CCN(CC)CCn1cnc2c1c(=O)[nH]c(=O)n2Cc1ccccc1,inactive
7,COc1cc(/C=N/O)cc(Br)c1OCc1cccc(Cl)c1,11.2 µM (active)
8,Cc1cc(C)cc(NC(=O)C2CCCN2S(=O)(=O)c2cccc3cccnc23)c1 (stereo not drawn),inactive
9,CC(NCC(=O)Nc1cc(Cl)cc(Cl)c1)c1ccccc1 (stereo not drawn),inactive
10,O=C(CNc1cccc(S(=O)(=O)N2CCCCC2)c1)Nc1ccccc1F,inactive
11,O=[N+]([O-])c1cc([N+](=O)[O-])c(Oc2cc(F)cc(F)c2F)cc1NN1CCCCC1,inactive
12,O=C(NNS(=O)(=O)c1ccc(F)cc1)C1CCCCC1,inactive
13,COc1ccc(C2/C=C\CN(Cc3ccco3)C(C)C(=O)N2Cc2ccc(F)cc2)cc1 (stereo not drawn),inactive
14,O=C(Nc1ccn(Cc2ccccc2)n1)c1n[nH]c([N+](=O)[O-])c1Cl,11.2 µM (active)
15,CC(=O)N/C(=N/c1nc(C)cc(C)n1)Nc1ccc(F)cc1F,inactive
16,Cc1cc(C(=O)NNC(=S)Nc2ccccc2C)cs1,inactive
17,S=c1[nH]nc(COc2ccccc2)n1-c1ccccc1,10 µM (active)
18,O=C(Nc1ccc(N2CCOCC2)c(Cl)c1)c1ccc(S(=O)(=O)N2CCOCC2)cc1,inactive
19,CCCn1nc(NC(=O)C(C)C)c2cc3cc(OC)ccc3nc21,inactive
20,COc1cccc(N(CC(=O)NCCSc2ccccn2)S(C)(=O)=O)c1,inactive
21,CC1=CC(C)(C)Nc2ccc(OC(=O)CN3C(=O)C4CCCCC4C3=O)cc21 (stereo not drawn),7.94 µM (active)
22,CCOC(=O)c1c(S(=O)(=O)NCC(=O)Nc2ccc(C)cc2)c(C)n(C)c1C,inactive
23,O=C(NC(Nc1nc2ccc([N+](=O)[O-])cc2s1)(C(F)(F)F)C(F)(F)F)c1ccccc1,2.82 µM (active)
24,COC(=O)c1ccc(C(=O)NC2CC(C)(C)Cc3c2cnn3-c2ccc(F)cc2)nc1 (stereo not drawn),inactive
25,C/C(=N\NC(=O)c1ccccc1C)c1ccc(N2CCOCC2)cc1,inactive
26,CC(=O)Nc1cccc(C(=O)OCN2C(=O)c3ccccc3C2=O)c1,inactive

row,Structure (SMILES),Potency
1,O=C(/C(=C/c1cccc(Cl)c1)c1nc2ccccc2[nH]1)c1ccccc1,12.6 µM (active)
2,COc1ccc(S(=O)(=O)N2CCC(C(=O)NCc3ccco3)CC2)cc1C,inactive
3,O=C(c1cc(C(F)(F)F)cc(C(F)(F)F)c1)N1CCC[C@@]2(CCN(c3ccccn3)C2)C1,inactive
4,CSc1nnc(C2CCCN(CC(=O)Nc3ccccc3N3CCOCC3)C2)n1C(C)C (stereo not drawn),inactive
5,CC(C)CC(=O)NC(=S)NCc1ccccc1,10 µM (active)
6,CCOC(=O)Cc1csc(NC(=O)CN(C)S(=O)(=O)c2ccc3c(c2)CCC(=O)N3)n1,11.2 µM (active)
7,COc1cccc(CNC(=O)Cn2c(=O)oc3cc(S(=O)(=O)N4CCCCC4)ccc32)c1,inactive
8,COc1cccc(CNc2ncc(-c3ccccc3)n2C)c1,inactive
9,O=C(Nc1ccc(Br)cc1)c1cc(S(=O)(=O)Nc2ccccn2)ccc1Cl,inactive
10,COc1ccc(C/C(N)=N/OC(=O)c2ccco2)cc1OC,inactive
11,Cc1ccc(C(=O)CNc2ccc(F)cc2)cc1,inactive
12,COc1cccc(N2CCN(c3ccc4nnc(CCC(=O)N5CCN(C)CC5)n4n3)CC2)c1,inactive
13,Cc1ccc(C(=O)NC23CC4CC(CC(C4)C2)C3)c(Cl)c1,inactive
14,O=C(C[n+]1cc(Br)cc2ccccc21)c1ccc(F)cc1,inactive
15,COc1cccc(CN(C)CC(O)COC(c2ccccc2)c2ccccc2C)c1 (stereo not drawn),inactive
16,COC(=O)c1ccc2c(C(C)(C)O)c(C(C)(C)O)[nH]c2c1,inactive
17,CCOC(=O)c1ccccc1NC(=O)CC1Nc2ccccc2NC1=O (stereo not drawn),inactive
18,CCOc1cc(/C=N/n2cnnc2)c(Br)cc1O,5.62 µM (active)
19,O=C(Cn1c(NCCO)nc2ccccc21)c1ccc(Cl)cc1Cl,inactive
20,O=C(CC1Nc2ccccc2NC1=O)Nc1ccccc1 (stereo not drawn),5.01 µM (active)
21,COC(=O)c1ccc(OC(=O)c2cnccn2)cc1,inactive
22,O=C(Cn1ncc2c3ccccc3n(Cc3ccccc3)c2c1=O)NCCCN1CCOCC1,inactive
23,COc1ccc(CNC(=O)c2ccc(Br)s2)cc1OC,inactive
24,CCC(C(=O)NCc1cccnc1)n1nc(C)c2sc3ccccc3c2c1=O (stereo not drawn),inactive
25,COc1ccc(N(CC(=O)NCc2ccc(F)cc2)C(=O)CCC(=O)Nc2nccs2)cc1,inactive
26,O=C(COc1ccccc1)NCCc1nc2ccccc2[nH]1,inactive

row,Structure (SMILES),Potency
1,Cc1ccc(C(=O)N2CC(=O)Nc3ccc(F)cc3C2c2ccc(F)cc2)cc1 (stereo not drawn),inactive
2,COc1ccc(NC(=O)CCNC(=O)Cn2cnc3sc4c(c3c2=O)CCCC4)cc1OC,inactive
3,COc1cnc(-c2ccccn2)nc1Oc1ccc(C(C)(C)C)cc1,12.6 µM (active)
4,O=C(c1cccc(Cl)c1)N1CCN(Cc2ccccc2)CC1,inactive
5,COc1ccc(OC)c(C(=O)CSc2nnc(-c3cccs3)o2)c1,15.8 µM (active)
6,CCOC(=O)c1cccnc1NC(=O)c1ccncc1,inactive
7,Cc1ccc(C2=C/C(=C\c3cccnc3)C(=O)O2)cc1,inactive
8,CCCCC(C(=O)OCC(=O)c1ccc(OC)cc1)N1C(=O)c2ccccc2C1=O (stereo not drawn),inactive
9,C/C(=N\NC(=O)NC1CCCCC1)c1ccc(OC(F)F)cc1OC(F)F,inactive
10,Cn1c(NC(=O)c2ccccc2)nc2ccccc21,1.26 µM (active)
11,COc1ccccc1CCNS(=O)(=O)c1cc2c3c(c1)C(C)C(=O)N3CCC2 (stereo not drawn),inactive
12,CCc1ccc(NC2Nc3cc(C)nn3S2)cc1 (stereo not drawn),5.01 µM (active)
13,O=C(CNC(=O)c1cccnc1)N/N=C/c1cccnc1,inactive
14,O=C(O)c1cccc(NC(=O)c2cc(-c3cccc(Cl)c3)nc3ccccc23)c1,inactive
15,COc1cccc(CNC(=O)COc2cc(O)c3c(c2)OC(C)(C)CC3=O)c1,inactive
16,COc1ccccc1C(=O)NNC(=O)CCN1C(=O)/C(=C\c2ccccc2)SC1=S,inactive
17,CN(C)/N=C/c1cn(-c2ccccc2)nc1-c1cccnc1,inactive
18,COc1cc2c(cc1OC)C(C)N(S(=O)(=O)c1cnc(Cl)c(Cl)c1)CC2 (stereo not drawn),inactive
19,CCOCCCN(C)C1CCN(C(=O)c2oc3ccccc3c2NC(=O)COc2cccc(C)c2)CC1,inactive
20,CCOC(=O)c1c(NC(=O)c2ccc(Br)o2)sc2c1CCCC2,inactive
21,C/C(=N\NC(=O)c1ccoc1C)c1ccccc1O,0.708 µM (active)
22,Cc1[nH]c2ccc(C(=O)N3CCN(C)CC3)cc2c1C,inactive
23,COc1ccc(CCn2c(=N)c(C(=O)NCc3ccco3)cc3c(=O)n4cccc(C)c4nc32)cc1,inactive
24,O=C(CC1Nc2ccccc2NC1=O)Nc1ccccc1NC(=O)CC1Nc2ccccc2NC1=O (stereo not drawn),inactive
25,Cc1c(Cl)cccc1NC(=S)N(Cc1ccccc1)Cc1cccnc1,inactive
26,COC(=O)c1cc(NC(=O)c2cccnc2)ccc1N1CCOCC1,inactive

row,Structure (SMILES),Potency
1,COCCCNC(=O)[C@H]1N2C(=O)c3ccccc3C2SC1(C)C (stereo partly drawn),inactive
2,Cc1cc(=O)[nH]c(N/N=C/c2ccc3c(c2)OCCO3)n1,inactive
3,CN1CCN(S(=O)(=O)c2ccc(NC(=S)NC(=O)C3CC3)cc2)CC1,inactive
4,Cc1c(Cl)cccc1NC(=S)NCc1ccc2c(c1)OCO2,11.2 µM (active)
5,COc1cc(/C=C(\C#N)c2nc3c(s2)CC(C)CC3)ccc1O (stereo not drawn),4.47 µM (active)
6,CCOc1ccc(-c2nc(N)ncc2-c2ccccc2OC)c(O)c1,inactive
7,O=C(CN1CCCCCC1)Nc1c(Cl)cc(Cl)cc1Cl,inactive
8,CC(=O)Nc1ccc(S(=O)(=O)Oc2ccc(/C=N/N=C3/NC(=O)C(CC(=O)O)S3)cc2)cc1 (stereo not drawn),inactive
9,O=C(O)CCn1c(O)c(C=C2N=c3ccccc3=N2)sc1=S,3.55 µM (active)
10,O=C(CSc1ccc(-c2ccco2)nn1)Nc1cccc(F)c1,inactive
11,Cc1cc(N2C(=O)C(O)=C(C(=O)c3ccc(C)o3)C2c2ccc(OCc3ccccc3)cc2)no1 (stereo not drawn),inactive
12,Brc1ccc2ncnc(NCc3cccnc3)c2c1,inactive
13,COc1ccc(C(=O)NC(C)CCc2ccccc2)c(OC)c1 (stereo not drawn),inactive
14,Cc1ccnc(N2CCCC(C(=O)NC3CC3)C2)n1 (stereo not drawn),inactive
15,CN(C)S(=O)(=O)c1ccc(C(=O)NCCN=C2NS(=O)(=O)c3ccccc32)cc1,inactive
16,O=C(Nc1cccc(NC(=O)c2ccc(Br)cc2)c1)c1ccccc1,inactive
17,Cc1ccc(C(C)C)cc1OCC(=O)Nc1ccccc1N1CCCC1,inactive
18,Cc1ccc2occ(/C=N/NC(=O)c3ccccc3C)c(=O)c2c1,inactive
19,COc1ccc(/C=N/NC(=O)c2ccc3c(c2)OCCO3)c(OC)c1,inactive
20,COc1cccc(CNS(=O)(=O)c2ccc3c(c2)N(C(C)=O)CCS3)c1,inactive
21,COc1ccc(-c2nn(-c3ccccc3)cc2C(=O)Nc2nc(CC(C)=O)ns2)cc1,12.6 µM (active)
22,Cc1cccc(NC(=S)NCCc2ccc(F)cc2)c1C,6.31 µM (active)
23,COc1cc(/C=N/Nc2nc3ccccc3s2)ccc1O,inactive
24,COc1ccc(C(=O)Nc2ccc(N3CCC(C)CC3)cc2)cc1Br,inactive
25,CC(C)c1ccc(N2CCN(C(=O)c3ccccc3NC(=O)/C=C(\C(=O)O)c3ccccc3)CC2)cc1,1.12 µM (active)
